Test results published in PubChem BioAssay AID2113 (National Center for Advancing Translational Sciences (NCATS), 2009).
Inconclusive results are not listed. Values without a mark were called inactive. Active and inactive are the calls of the source. Calls come from the whole dose curve; as a rule, active = well fitted curve in either direction with a large enough effect; inconclusive = small, poorly fitted or top-dose-only effect; inactive = no such curve, though single readings can be large or run the other way.

What follows are molecules tested against Lysosomal alpha-glucosidase (Homo sapiens) (UniProt P10253) (assay: Confirmation of Inhibitors and Activators of Human alpha-Glucosidase From Spleen Homogenate). Conditions: alpha-glucosidase enzyme activity; series mostly up to 60.5 µM; activity change, both directions: at the top concentration.
Text: NIH Chemical Genomics Center [NCGC]
NIH Molecular Libraries Probe Production centers Network [MLPCN]
Assay Submitter (PI): Wei Zheng
Alpha-glucosidase is responsible for hydrolysis of terminal, non-reducing 1,4-linked alpha-D-glucose residues with release of alpha-D-glucose. It is a lysosomal hydrolase that is required for the degradation of a small percentage (1-3%) of cellular glycogen in human. Deficiency of this enzyme results in glycogen-storage disease type II (GSDII), also referred to as Pompe disease, an autosomal recessive disorder. Structurally normal glycogen is accumulated in lysosomes and cytoplasm in affected patients, primarily in muscle tissues. Excessive glycogen storage within lysosomes may interrupt normal functioning of other organelles and leads to cellular injury. In turn, this leads to enlargement and dysfunction of the entire organ involved (eg, cardiomyopathy and muscle weakness).
It has reported that the improper folding and trafficking of alpha-glucosidase resultinged from the genetic mutations may account for a significant number of Pomrope patients. […] We optimized this alpha-glucosidase assay in 1536-well plate format for identifying the novel small molecule inhibitors with the structures other than the sugar analogs in order to develop the new pharmacological chaperones. In particular, this assay is directed towards discovering compounds active in a more natural setting, tissue homogenate, that may have been missed by screens of the purified enzyme under more stringent conditions. This assay attempted to confirm hits from the primary screening.
NCGC Assay Protocol Summary:
This is a fluorogenic enzyme assay with 4-methylumbelliferyl-alpha-D-glucopyranoside as the substrate and human spleen homogenate containing alpha-glucosidase as the enzyme preparation. Upon hydrolysis of this fluorogenic substrate, the resulting product, 4-methylumbelliferone (which excites at 365 nm and emits at 440 nm) can be detected by a fluorescence plate reader. Data were normalized to the controls for basal activity (without enzyme) and 100% activity (with enzyme). The AC50 values were determined from concentration-response data modeled with the standard Hill equation.
Assay buffer: 50 mM citric acid (titrated with potassium phosphate to pH 5.0), 0.01% Tween-20 (pH 5.0 is an optimal condition for this enzyme assay)
1536-well assay protocol for the alpha-glucosidase from human spleen homogenate:
(1) Add 2 ul/well spleen homogenate (1 ug)
(2) Add 23 nL compounds in DMSO solution. The final titration was 0.5 nM to 58 uM.
(3) Add 2 ul of substrate (1 mM final)
(4) Incubate at 37 C for 40 min
(5) Add 2 ul stop solution (1M NaOH and 1M Glycine mixture, pH 10)
(6) Detect the assay plate in a ViewLux plate reader (PerkinElmer) with Ex=365 nm and Em=440nm.
Keywords: Alpha-glucosidase, Pompe Disease, pharmacological chaperone, chaperone therapy, high throughput screening, alpha-glucosidase inhibitor, MLSMR, MLSCN, NIH Roadmap, qHTS and NCGC
Potency is the fitted concentration of half-maximal effect.
Throughout, for activity change, both directions: 0% is about no effect.

| Structure (SMILES) | activity change, both directions | Potency |
| --- | --- | --- |
| Cc1ccccc1-n1c(N)cc(=O)[nH]c1=S | 0.384% [at 31.5 µM] |  |
| CC(=O)c1ccc(N2CCN(S(=O)(=O)c3ccc4c(c3)OCC(=O)N4)CC2)cc1 | -10.1% |  |
| c1ccc(-n2c(-c3cccs3)nc3nc4ccccc4nc32)cc1 | 17.9% |  |
| Cc1[nH]nc2c1C(c1ccc(OC(=O)c3ccco3)cc1)C(C#N)=C(N)O2 (stereo not given) | 1.59% |  |
| Cc1sc(-c2cc3cc(Cl)ccc3oc2=O)nc1-c1ccccc1 | 6.22% |  |
| O=C(O)c1c(-c2ccccc2)c2oc3ccccc3c2[nH]c1=O | 5.29% [at 31.5 µM] |  |
| O=C(CC(c1ccccc1)c1cc(Br)ccc1O)NCCN1CCOCC1 (stereo not given) | 4.56% [at 31.5 µM] |  |
| O=C(c1cccc2ccccc12)N1CCN(S(=O)(=O)c2ccccc2)CC1 | -15.3% |  |
| COc1ccc(/C=c2\s/c(=C/C(=O)c3ccc(C)cc3)[nH]c2=O)cc1OC | -4.47% [at 31.5 µM] |  |
| Nc1cc(=O)[nH]c(=S)n1-c1cccc(C(F)(F)F)c1 | -2.3% [at 31.5 µM] |  |
| CN(C)C=Nc1nc2ccccc2nc1N1CCCC1 | 7.05% [at 31.5 µM] |  |
| COc1ccc(CCn2c3c(c(=O)[nH]c2=S)CN(C)CN3)cc1OC |  | 31.6 µM (active) |
| O=C1CC(N2CCN(c3cccc(C(F)(F)F)c3)CC2)C(=O)N1c1ccc(F)cc1 (stereo not given) | 0.41% [at 31.5 µM] |  |
| Cc1cccc(-n2c(N)cc(=O)[nH]c2=S)c1C | 0.661% [at 31.5 µM] |  |
| COc1ccc(CCn2cc(C#N)c(=O)[nH]c2=O)cc1OC | -2.91% [at 31.5 µM] |  |
| COc1cc(=O)[nH]c(=O)n1C(=O)Cc1ccccc1 | 2.38% [at 31.5 µM] |  |
| COc1ccc(CCn2c3c(c(=O)[nH]c2=O)C(NC(=O)c2cccs2)(C(F)(F)F)C(=O)N3)cc1OC (stereo not given) | 4.85% [at 31.5 µM] |  |
| O=C1Cc2cc(S(=O)(=O)N3CCN(c4ccc(O)cc4)CC3)ccc2N1 |  | 6.68 µM [inhibitor] (active) |
| CCCN1CNc2c(c(=O)[nH]c(=S)n2CCc2ccc(C)c(C)c2)C1 |  | 20 µM (active) |
| COc1cccc2cc(-c3nc(-c4ccc(C)cc4)c(C)s3)c(=O)oc12 | 4.81% |  |

| Structure (SMILES) | activity change, both directions | Potency |
| --- | --- | --- |
| C(=C\c1ccc2ccccc2n1)/c1ccc2c(c1)OCO2 | 16.2% |  |
| O=S(=O)(c1ccccc1)N1CCN(S(=O)(=O)c2ccccc2)CC1 | 4.23% |  |
| COc1ccc(/C=C/c2nnc(NC(C)=O)s2)cc1 | 1.39% |  |
| O=S(=O)(c1ccc(Br)cc1)N1CCOCC1 | 1.29% |  |
| COC(=O)c1ccc(S(=O)(=O)N2CCOCC2)cc1 | -1.83% |  |
| CC(C)CNc1c(N)n(CC(C)C)c(=O)[nH]c1=O | 0.596% [at 31.5 µM] |  |
| C=C(C)CC(NCc1ccco1)c1ccc(OC)cc1 (stereo not given) | 4.39% |  |
| CCCN1CNc2c(c(=O)[nH]c(=S)n2CCc2ccccn2)C1 | -10.2% |  |
| Cc1c(OCC(F)(F)F)ccnc1CS(=O)c1nc2ccccc2[nH]1 (stereo not given) | -4.12% [at 286 µM] |  |
| CCc1sc(-c2cc3ccccc3oc2=O)nc1-c1ccccc1 | 11.7% |  |
| CCc1ccc(-c2nc(-c3cc4ccc(OC(C)=O)cc4oc3=O)sc2C)cc1 | 3.56% |  |
| COc1ccccc1NC(=O)c1ccc(Br)o1 | -0.467% [at 31.5 µM] |  |
| C=CCCCCCCCCCCCc1ccco1 | -13.3% [at 286 µM] |  |
| CC(=O)c1ccc(N2CCN(S(=O)(=O)c3ccc4[nH]c(=O)[nH]c4c3)CC2)cc1 | 0.795% |  |
| CCCN1CNc2c(c(=O)[nH]c(=S)n2CCc2ccc3c(c2)OCCO3)C1 |  | 15.8 µM (active) |
| O=S(=O)(c1ccccc1)N1CCN(Cc2ccccc2)CC1 | -2.68% |  |
| O=C(c1ccccc1)N1CCN(S(=O)(=O)c2ccccc2)CC1 | 1.54% |  |
| Cc1ccc(S(=O)(=O)N(C)C)cc1NC(=O)COC(=O)Cc1ccc(Br)cc1 | 2.8% |  |
| CCCN1CNc2c(c(=O)[nH]c(=S)n2-c2ccc(Cl)cc2)C1 | -3.54% [at 31.5 µM] |  |
| O=C1c2ccccc2NC(c2cccnc2)N1c1ccccc1F (stereo not given) | 8.66% [at 31.5 µM] |  |
